Test results: PubChem BioAssay (Tox21)
Activity calls are given as the source filed them. The call rests on the fitted dose curve; in most records, active means well fitted curve in the direction sought with a large enough effect in the repeat runs; inconclusive means weak or mixed curves; inactive means flat fitted curve, though single readings scatter.

Assay: qHTS assay to test for compound auto fluorescence at 460 nm (blue) in HEK293 cells (AID 720678)
Settings: blue autofluorescence 405/460 nm; series mostly up to 91.3 µM; fluorescence, % of triamterene: at the top concentration
Description: National Center for Advancing Translational Sciences [NCATS]
NIH Chemical Genomics Center [NCGC]
U.S. Environmental Protection Agency [EPA]
National Institutes of Environmental Health Sciences [NIEHS]
National Toxicology Program [NTP]
U.S. Food and Drug Administration [FDA]
Compound auto fluorescence often interferes with screening of the compound library against various biological targets and signaling pathways. Some of these compounds may have fluorophoric properties. Such properties may interfere with the assay outputs resulting in false positives and/or negatives. To decrease such complications and ensure the compound activities are relevant in terms of biological response, the Tox21 10K compound library was screened for auto fluorescence.
From the fluorophores used as reporter signals in our screening assays, the auto fluorescence equivalencies of compounds against three fluorophores have been evaluated: Triamterene, Fluorescein and Rose Bengal sodium for blue, green and red fluorescence, respectively. The fluorescence intensities were measured using Excitation/Emission wavelengths at 405/460nm, 485/535nm and 540/590nm for blue, green and red labels, respectively. This assay includes the blue fluorescence data.
Tox21 Assay Protocol Summary:
2,000 HEK293 cells in 5 uL of culture medium containing 10% dialyzed FBS per well were dispensed into black wall/clear bottom 1536-well plates using a Multidrop Combi Dispenser (Thermo Scientific). The assay plates were incubated for 4-5 hr at 37C to allow cell attachment to the well bottom, followed by the transfer of 23 nL compound or DMSO vehicle by a pintool work station (Kalypsys, San Diego, CA). After the assay plates were incubated overnight at 37C and 5% CO2, fluorescence intensities in the assay plates were measured by an Envision (PerkinElmer, Shelton, CT) plate reader using three labels for measuring blue, green and red fluorescence at […] 460, 535 and 590nm respectively.
On the % scale 0 is the no-effect control and ±100 the full control effect.

Compound	fluorescence, % of triamterene	outcome
CCCC(=O)Cl	-0.123% (inactive)	
CCOC(=O)CBr	0.0312% (inactive)	
CNC(C)Cc1ccccc1OC (stereo not given)	0.225% [at 46 µM] (inactive)	
CC(C)(C)c1cc([N+](=O)[O-])cc([N+](=O)[O-])c1O	-0.846% (inactive)	
CC1CC(CC2CCC(N)C(C)C2)CCC1N (stereo not given)	0.173% [at 95.7 µM] (inactive)	
CCOP(O)OCC	-0.0352% (inactive)	
Clc1cccc(SC2CCNCC2)n1	0.119% [at 46 µM] (inactive)	
Cc1cc(=O)[nH]o1	0.328% [at 95.7 µM] (inactive)	
Cc1ccccc1CCl	0.0755% (inactive)	
CCC(COC(=O)c1cc(OC)c(OC)c(OC)c1)(c1ccccc1)N(C)C (stereo not given)	-0.0237% [at 46 µM] (inactive)	
CCOC(=O)COc1cc(-c2nn(C)c(OC(F)F)c2Cl)c(F)cc1Cl	-0.269% (inactive)	
CCCN(CCC)c1c([N+](=O)[O-])cc(S(C)(=O)=O)cc1[N+](=O)[O-]	-0.135% (inactive)	
CC1(C)CCC(Cc2ccc(Cl)cc2)C1(O)Cn1cncn1 (stereo not given)	0.0694% (inactive)	
CC(=O)NC1CCSC1=O (stereo not given)		inactive
C[C@H]1CNCCc2ccc(Cl)cc21	0.2% [at 46 µM] (inactive)	
C=CCCl	0.0281% [at 95.7 µM] (inactive)	
BrCCCCBr	-0.0035% (inactive)	
CCOP(=O)(OCC)SCCSCC	0.0063% (inactive)	
O=S(=O)(Cl)c1ccccc1	0.0142% (inactive)	
O=S1(=O)OC(c2cc(Br)c(O)c(Br)c2)(c2cc(Br)c(O)c(Br)c2)c2ccccc21	-0.0821% (inactive)	

Compound	fluorescence, % of triamterene	outcome
O=C1C(Cl)C(CCl)CN1c1cccc(C(F)(F)F)c1 (stereo not given)	-0.0927% (inactive)	
CCC(C)(NC(=O)c1cc(Cl)c(C)c(Cl)c1)C(=O)CCl (stereo not given)	-0.33% (inactive)	
CCCCCC[N+](=O)[O-]	0.054% (inactive)	
COC(=O)C(C)N(C(=O)Cc1ccccc1)c1c(C)cccc1C (stereo not given)	0.135% (inactive)	
COP(=S)(Oc1cc(Cl)c(Br)cc1Cl)c1ccccc1 (stereo not given)	-0.137% (inactive)	
O=NN1CCCCCC1	-0.0607% (inactive)	
NC(=O)C(Cl)(Cl)Cl	0.0112% (inactive)	
Cc1c(F)c(F)c(COC(=O)C2C(/C=C(\Cl)C(F)(F)F)C2(C)C)c(F)c1F (stereo not given)	-0.038% (inactive)	
COc1cc(CC(C)N)cc2c1OCO2 (stereo not given)	-0.275% [at 95.7 µM] (inactive)	
CCCCC(O)(Cn1cncn1)c1ccc(Cl)cc1Cl (stereo not given)	-0.161% (inactive)	
Cc1ccc(N)cc1C	-0.0055% (inactive)	
COC(=O)C(Br)CBr (stereo not given)	-0.106% (inactive)	
CCOP(=S)(OCC)SCn1nnc2ccccc2c1=O	0.114% (inactive)	
BrCC(Br)C1CCC(Br)C(Br)C1 (stereo not given)	0.0045% (inactive)	
CCCC(Cn1cncn1)c1ccc(Cl)cc1Cl (stereo not given)	-0.0105% (inactive)	
CCCCOC(=O)c1ccccc1C(=O)OCc1ccccc1		inactive
Nc1ccc([N+](=O)[O-])cc1[N+](=O)[O-]	-0.28% (inactive)	
O=C1CN=C(c2ccccc2)c2cc(Cl)ccc2N1CC1CC1		inactive
CC(C)(C)C(O)C(Oc1ccc(Cl)cc1)n1cncn1 (stereo not given)	-0.165% (inactive)	
CCCCCCCCOC(=O)c1ccc(C(=O)OCCCCCCCC)c(C(=O)OCCCCCCCC)c1	0.0404% [at 95.7 µM] (inactive)	
